Test [1] has as its target RAF proto-oncogene serine/threonine-protein kinase (Homo sapiens) (UniProt P04049). The conditions noted are these: at 1 µM.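 Further: values are the mean percent inhibition of CRAF.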
Test [2] concerns the target T1, Interleukin-1 receptor-associated kinase 4 (Homo sapiens) (UniProt Q9NWZ3).
T1 sequence (whole entry): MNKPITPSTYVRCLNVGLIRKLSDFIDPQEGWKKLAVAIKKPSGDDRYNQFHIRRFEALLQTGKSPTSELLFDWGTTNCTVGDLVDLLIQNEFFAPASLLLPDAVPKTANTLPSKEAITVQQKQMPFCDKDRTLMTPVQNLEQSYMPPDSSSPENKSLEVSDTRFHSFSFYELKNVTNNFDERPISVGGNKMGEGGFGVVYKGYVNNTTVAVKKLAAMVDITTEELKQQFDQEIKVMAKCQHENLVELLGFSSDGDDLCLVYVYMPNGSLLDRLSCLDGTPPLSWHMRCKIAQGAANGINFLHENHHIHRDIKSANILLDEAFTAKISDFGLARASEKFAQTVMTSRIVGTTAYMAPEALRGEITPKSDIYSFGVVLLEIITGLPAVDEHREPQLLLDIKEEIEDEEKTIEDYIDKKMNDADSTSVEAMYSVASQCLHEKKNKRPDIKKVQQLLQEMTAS
The conditions noted are these: at 0.1 µM.

The target in test [3] is T1, Interleukin-1 receptor-associated kinase 4 (Homo sapiens). The conditions noted are these: at 1 µM.
Test [4] has as its target Leucine-rich repeat serine/threonine-protein kinase 2 (Homo sapiens) (UniProt Q5S007). The settings on record: at 0.1 µM.
The target is the same in test [5]. The settings on record: at 1 µM.
In test [6] the test system is Leucine-rich repeat serine/threonine-protein kinase 2 (Homo sapiens), Q5S007 [G2019S]. The settings on record: at 0.1 µM.
For test [7] the test system is unchanged. The conditions noted are these: at 1 µM.

Leucine-rich repeat serine/threonine-protein kinase 2 (Homo sapiens), sequence (Q5S007 whole entry): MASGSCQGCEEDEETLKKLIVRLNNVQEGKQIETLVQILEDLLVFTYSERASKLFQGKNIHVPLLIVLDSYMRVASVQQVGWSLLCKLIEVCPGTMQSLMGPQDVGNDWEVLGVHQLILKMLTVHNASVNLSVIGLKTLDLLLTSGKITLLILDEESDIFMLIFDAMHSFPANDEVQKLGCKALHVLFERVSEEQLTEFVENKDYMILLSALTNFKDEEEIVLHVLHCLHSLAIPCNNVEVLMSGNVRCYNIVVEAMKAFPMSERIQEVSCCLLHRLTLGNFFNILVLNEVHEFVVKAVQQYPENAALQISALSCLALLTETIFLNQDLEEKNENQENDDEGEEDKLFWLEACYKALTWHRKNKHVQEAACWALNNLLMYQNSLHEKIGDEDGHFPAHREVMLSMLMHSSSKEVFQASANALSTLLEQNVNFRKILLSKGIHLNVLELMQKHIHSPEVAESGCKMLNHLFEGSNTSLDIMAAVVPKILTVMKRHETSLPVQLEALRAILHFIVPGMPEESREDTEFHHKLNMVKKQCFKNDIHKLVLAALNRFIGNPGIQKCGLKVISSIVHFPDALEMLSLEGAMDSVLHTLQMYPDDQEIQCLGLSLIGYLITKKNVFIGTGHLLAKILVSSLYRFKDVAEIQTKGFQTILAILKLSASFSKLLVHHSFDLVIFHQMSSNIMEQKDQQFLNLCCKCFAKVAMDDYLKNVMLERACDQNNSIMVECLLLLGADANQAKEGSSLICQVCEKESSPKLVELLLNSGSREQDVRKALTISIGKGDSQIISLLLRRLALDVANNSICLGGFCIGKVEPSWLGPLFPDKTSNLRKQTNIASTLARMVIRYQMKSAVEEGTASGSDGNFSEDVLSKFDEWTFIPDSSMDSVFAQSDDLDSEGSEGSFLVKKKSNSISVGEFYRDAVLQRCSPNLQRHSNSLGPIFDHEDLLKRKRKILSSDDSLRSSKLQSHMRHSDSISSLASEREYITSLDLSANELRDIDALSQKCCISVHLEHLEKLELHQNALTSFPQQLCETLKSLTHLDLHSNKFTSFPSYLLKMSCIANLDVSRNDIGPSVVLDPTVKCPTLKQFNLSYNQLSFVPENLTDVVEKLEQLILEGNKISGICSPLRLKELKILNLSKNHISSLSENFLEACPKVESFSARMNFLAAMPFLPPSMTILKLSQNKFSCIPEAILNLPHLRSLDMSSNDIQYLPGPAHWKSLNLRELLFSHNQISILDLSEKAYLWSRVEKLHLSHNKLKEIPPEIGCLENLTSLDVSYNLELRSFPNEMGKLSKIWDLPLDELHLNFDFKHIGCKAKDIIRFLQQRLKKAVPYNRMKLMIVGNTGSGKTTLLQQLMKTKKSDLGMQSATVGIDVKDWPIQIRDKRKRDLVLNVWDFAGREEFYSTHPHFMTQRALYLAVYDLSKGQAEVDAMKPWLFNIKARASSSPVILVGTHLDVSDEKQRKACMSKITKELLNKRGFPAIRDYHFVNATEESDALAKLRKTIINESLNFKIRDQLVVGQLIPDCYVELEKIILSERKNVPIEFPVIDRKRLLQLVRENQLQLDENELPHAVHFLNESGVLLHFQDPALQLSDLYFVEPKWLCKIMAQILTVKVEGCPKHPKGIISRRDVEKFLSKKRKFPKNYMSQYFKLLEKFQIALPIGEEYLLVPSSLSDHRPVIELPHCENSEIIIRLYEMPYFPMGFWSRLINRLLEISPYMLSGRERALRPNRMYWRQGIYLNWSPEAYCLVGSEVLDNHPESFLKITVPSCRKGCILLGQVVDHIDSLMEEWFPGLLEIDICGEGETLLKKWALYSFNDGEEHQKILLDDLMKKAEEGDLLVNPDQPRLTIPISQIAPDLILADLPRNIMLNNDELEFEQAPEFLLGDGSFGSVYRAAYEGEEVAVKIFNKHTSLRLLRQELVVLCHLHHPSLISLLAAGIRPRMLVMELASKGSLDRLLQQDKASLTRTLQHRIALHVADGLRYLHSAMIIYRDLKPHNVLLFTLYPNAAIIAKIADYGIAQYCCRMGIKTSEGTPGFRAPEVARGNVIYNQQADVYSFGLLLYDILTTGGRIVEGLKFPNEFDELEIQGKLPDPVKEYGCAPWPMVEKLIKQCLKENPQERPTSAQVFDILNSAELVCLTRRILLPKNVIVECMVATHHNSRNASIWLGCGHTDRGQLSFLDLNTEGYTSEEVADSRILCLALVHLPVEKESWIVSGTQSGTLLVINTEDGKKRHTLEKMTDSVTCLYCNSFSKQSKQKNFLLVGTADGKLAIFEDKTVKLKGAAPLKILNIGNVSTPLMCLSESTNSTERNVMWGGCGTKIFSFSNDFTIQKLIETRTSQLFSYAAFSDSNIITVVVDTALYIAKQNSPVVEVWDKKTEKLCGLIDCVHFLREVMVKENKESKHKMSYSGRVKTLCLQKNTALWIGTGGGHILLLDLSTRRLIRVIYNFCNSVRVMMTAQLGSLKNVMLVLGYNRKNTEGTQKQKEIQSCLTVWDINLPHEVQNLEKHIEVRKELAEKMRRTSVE
RAF proto-oncogene serine/threonine-protein kinase (Homo sapiens), sequence (P04049 whole entry): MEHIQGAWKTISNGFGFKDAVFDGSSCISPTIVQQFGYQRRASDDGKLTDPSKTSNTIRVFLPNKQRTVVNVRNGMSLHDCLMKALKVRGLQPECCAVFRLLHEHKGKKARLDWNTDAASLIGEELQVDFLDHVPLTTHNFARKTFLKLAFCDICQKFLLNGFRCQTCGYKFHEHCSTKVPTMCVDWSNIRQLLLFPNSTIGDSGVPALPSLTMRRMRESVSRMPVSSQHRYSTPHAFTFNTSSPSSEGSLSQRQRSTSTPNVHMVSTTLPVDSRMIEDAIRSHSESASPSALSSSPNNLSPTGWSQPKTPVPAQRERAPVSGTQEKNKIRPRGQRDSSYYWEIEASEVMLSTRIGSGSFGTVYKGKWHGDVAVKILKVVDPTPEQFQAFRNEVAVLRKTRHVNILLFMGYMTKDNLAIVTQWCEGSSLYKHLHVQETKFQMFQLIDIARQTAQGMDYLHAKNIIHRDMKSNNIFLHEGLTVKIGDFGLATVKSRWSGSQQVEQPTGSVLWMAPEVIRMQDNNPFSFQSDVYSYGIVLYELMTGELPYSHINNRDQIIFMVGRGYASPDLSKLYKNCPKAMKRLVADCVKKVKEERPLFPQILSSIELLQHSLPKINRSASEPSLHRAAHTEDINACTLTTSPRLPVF
Leucine-rich repeat serine/threonine-protein kinase 2 (Homo sapiens), Q5S007 [G2019S], sequence (Q5S007 whole entry G2019S): as the sequence (Q5S007 whole entry) above, with G2019S counted along it

Take `[O-][S+]1CCN(Cc2ccc(-c3ccc4ncnc(Nc5ccc(OCc6ccccc6)c(Cl)c5)c4c3)o2)CC1`: the inhibition – broadly, the relative decrease from the control value, in per cent – in test [1] was -0.7%; in test [2], 0.32%; in test [3] it was 0.82%; in test [4], 1.07%; in test [5], 2.89%; in test [6], 4.21%. Further, the inhibition in test [7] was found to be 4.96%.
Turning to `O=S(=O)(CCOCc1ccc(-c2ccc3ncnc(Nc4ccc(OCc5cccc(F)c5)c(Cl)c4)c3c2)o1)c1ccccc1`, the inhibition was -1.29% in test [1]; 0.22% in test [2]; 0.93% in test [3]; 4.19% in test [4]; 9.06% in test [5]; 6.55% in test [6]. The inhibition in test [7] stood at 10.3%.
`Cc1cc(O)cc(C)c1/C=C/c1cncc(C(=O)N(C)C)c1`: the inhibition was -5.4% in test [1]; -1.62% in test [2]; 2.21% in test [3]; 4.81% in test [4]; 7.82% in test [5]; 3.29% in test [6]. In addition, the inhibition in test [7] came to 7.6%.
On to `Cc1ccc(NC(=O)CC2CC2)cc1-c1ccc(C(=O)NCC2CC2)cc1`, for which the inhibition in test [1] was 2.03%; in test [2], -2.97%; in test [3], 2.2%; in test [4], 2.09%; in test [5], 7.62%; in test [6], 3.23%. Also, the inhibition in test [7] amounted to 6.82%.
Consider `CCCN1CCCC(c2ccc(Nc3nc(Nc4cc(F)ccc4C(N)=O)c4cc[nH]c4n3)c(OC)c2)C1` (stereo unspecified), for which the inhibition in test [1] is -4.64%; in test [2], 3.05%; in test [3] it was 3.34%; in test [4], 86.9%; in test [5] it was 88.3%; in test [6], 80.5%. Besides, the inhibition in test [7] is 83.5%.
Regarding `Cc1ccc2c(-c3ccnc(Nc4ccc5c(c4)OCCO5)n3)c(-c3ccc(C(F)(F)F)cc3)nn2n1`, the inhibition in test [1] was 1.48%; in test [2], -0.63%; in test [3], -0.5%; in test [4] it was 2.01%; in test [5], 2.22%; in test [6], 2.87%. Moreover, the inhibition in test [7] was 3.58%.
As for `NS(=O)(=O)c1ccc(-c2cc3ccncc3cc2OCc2ccccc2)cc1`, the inhibition in test [1] is 1.99%; in test [2] it was -1.18%; in test [3] it was 1.31%; in test [4], 2.38%; in test [5] it was 7.53%; in test [6], 1.82%. Further, the inhibition in test [7] came out at 8.17%.
Turning to `NC(=O)c1cccc(Nc2nccc(Nc3cccc(F)c3)n2)c1`, the inhibition was -1.43% in test [1]; 0.1% in test [2]; 2.52% in test [3]; -0.11% in test [4]; 10% in test [5]; 1.9% in test [6]. In addition, the inhibition in test [7] turned out to be 18.2%.
Take `CN(C)C(=O)O[C@H]1CN[C@H](C#Cc2cc3ncnc(Nc4ccc(OCc5cccc(F)c5)c(Cl)c4)c3s2)C1`: the inhibition in test [1] was 5.68%; in test [2] it was -3.18%; in test [3], 1.16%; in test [4], 1.64%; in test [5], 2.05%; in test [6] it was 4.13%. The inhibition in test [7] came out at 6.83%.
On to `FC(F)(F)c1ccc(-c2nn3ncccc3c2-c2ccnc(Nc3ccc4c(c3)OCCO4)n2)cc1`, for which the inhibition was -0.8% in test [1]; 5.37% in test [2]; 1.44% in test [3]; 4.63% in test [4]; 8.46% in test [5]; 6.21% in test [6]. Besides, the inhibition in test [7] came out at 10.1%.
For the compound `COC(=O)Nc1nc2cc(Oc3ccc(NC(=O)Nc4cccc(Br)c4)cc3)ccc2[nH]1`, the inhibition in test [1] came out at 44.2%; in test [2], 1.75%; in test [3], 1.23%; in test [4], 8.94%; in test [5] it was 13.4%; in test [6], 4.67%. Moreover, in test [7], the inhibition is 10.5%.
Take `COc1cccc(-n2nc(C)c3c(N/N=C(\C)c4ccncc4)ncnc32)c1`: the inhibition in test [1] was -2.83%; in test [2] it was -0.08%; in test [3], 0.93%; in test [4], 2.29%; in test [5] it was 4.69%; in test [6], 2.88%. The inhibition in test [7] worked out at 4.64%.
Turning to `CN1CCN(C(=O)c2ccc(NC(=O)Nc3ccc(N(C)c4ccnc(Nc5ccc(CS(C)(=O)=O)cc5)n4)cc3)cc2)CC1`, the inhibition was -0.88% in test [1]; 0.32% in test [2]; 0.52% in test [3]; 13.7% in test [4]; 21.2% in test [5]; 15.2% in test [6]. Further, the inhibition in test [7] turned out to be 50.9%.
With `c1ccc(Nc2ncc(-c3ccccc3)o2)cc1`, the inhibition in test [1] came out at 0.56%; in test [2] it was 2.02%; in test [3] it was 2.65%; in test [4] it was 1.16%; in test [5], 4.27%; in test [6], 3.18%. Also, the inhibition in test [7] worked out at 8.98%.
`CCS(=O)(=O)c1ccc(OC)c(Nc2nccc(N(C)c3ccc4c(C)n[nH]c4c3)n2)c1`: the inhibition was determined as 3.08% in test [1]; 1.47% in test [2]; 1.99% in test [3]; 5.36% in test [4]; 22.5% in test [5]; 8.48% in test [6]. Besides, the inhibition in test [7] is 27.3%.
In the case of `COc1cc(Nc2nccc(-c3cnn4ncccc34)n2)cc(OC)c1`, the inhibition in test [1] came to 10.1%; in test [2] it was 5.71%; in test [3] it was 18.6%; in test [4] it was 18.7%; in test [5] it was 24.4%; in test [6], 22.1%. Also, the inhibition in test [7] turned out to be 62.9%.
In the case of `CN(c1ccc(NC(=O)Nc2ccc(OC(F)(F)F)cc2)cc1)c1ccnc(Nc2cccc(S(N)(=O)=O)c2)n1`, the inhibition in test [1] is -4.06%; in test [2] it was 1.26%; in test [3], 2.86%; in test [4], 4.25%; in test [5], 27.6%; in test [6] it was 3.86%. Further, the inhibition in test [7] stood at 17.2%.
On to `Cc1ccc2c(-c3ccnc(Nc4cccc(C(F)(F)F)c4)n3)c(-c3ccccc3)nn2n1`, for which the inhibition was determined as 3.34% in test [1]; 2.03% in test [2]; 2.78% in test [3]; 1.87% in test [4]; 7.47% in test [5]; 2.59% in test [6]. The inhibition in test [7] was found to be 4.94%.
`Cc1ccc(C(=O)NC2CC2)cc1-c1ccc2[nH]ncc2c1`: the inhibition in test [1] is -2.56%; in test [2], -1.84%; in test [3], -0.57%; in test [4], -0.67%; in test [5], 2.87%; in test [6], 1.11%. Further, the inhibition in test [7] was 4.33%.
Take `COc1cccc(-n2ncc3c(N/N=C/c4ccc(C)cc4)ncnc32)c1`: the inhibition in test [1] worked out at 0.4%; in test [2], 2.16%; in test [3], 4.05%; in test [4], 10.2%; in test [5] it was 18.8%; in test [6] it was 11.3%. For the same compound, the inhibition in test [7] is 27.9%.
Take `N#Cc1cccc(Nc2nccc(-c3cnn4ncccc34)n2)c1`: the inhibition in test [1] is 0.47%; in test [2], 4.11%; in test [3], 15.1%; in test [4], 4.57%; in test [5], 19.8%; in test [6] it was 7.72%. Besides, the inhibition in test [7] was determined as 40.4%.
For `Nc1ccc(C#Cc2cncnc2Nc2ccc(OCc3cccc(F)c3)c(Cl)c2)cc1`, the inhibition in test [1] was -1.01%; in test [2], 0.78%; in test [3], 1.25%; in test [4], 2.69%; in test [5], 2.94%; in test [6], 3.21%. The inhibition in test [7] was 3.62%.
For `CCn1c(-c2nonc2N)nc2ccc(F)cc21`, the inhibition in test [1] turned out to be 0.22%; in test [2] it was 1.39%; in test [3] it was 2.93%; in test [4] it was 4.04%; in test [5] it was 8.92%; in test [6], 4.92%. In addition, the inhibition in test [7] was 4.42%.
With `Nc1nccc(C#Cc2cncnc2Nc2ccc(OCc3cccc(F)c3)c(Cl)c2)n1`, the inhibition in test [1] was -0.28%; in test [2] it was 0.44%; in test [3] it was 2.48%; in test [4], 7.72%; in test [5], 11.1%; in test [6], 8.54%. Also, in test [7], the inhibition was determined as 14%.
`Cc1cc(Cl)cc2c1NC(=O)C2=NNc1ccc(S(N)(=O)=O)cc1`: the inhibition in test [1] came to 3.57%; in test [2], 3.1%; in test [3], 1.43%; in test [4], 0.71%; in test [5], 2.23%; in test [6], 1.78%. Also, the inhibition in test [7] is 4.5%.
Turning to `O=C1Nc2ccc(-c3cccnc3)cc2C1=Cc1cc(Br)c(O)c(Br)c1`, the inhibition is 21.8% in test [1]; -1.88% in test [2]; 4.22% in test [3]; 23.2% in test [4]; 22.3% in test [5]; 47.2% in test [6]. In test [7], the inhibition amounted to 61.3%.
On to `CN(C)CCCn1c(-c2nonc2N)nc2cnccc21`, for which the inhibition in test [1] is 1.81%; in test [2] it was 4.22%; in test [3], 1.99%; in test [4], 3.63%; in test [5] it was 2.14%; in test [6] it was 2.04%. Besides, in test [7], the inhibition turned out to be 2.51%.
For `N#Cc1c(NC(=O)c2ccccc2F)sc2c1CCCC2`, the inhibition in test [1] was -0.64%; in test [2], -1.41%; in test [3] it was -0.41%; in test [4] it was 1.84%; in test [5], 1.84%; in test [6], 2.14%. In addition, the inhibition in test [7] turned out to be 3.2%.
In the case of `NS(=O)(=O)c1ccc(NC=C2C(=O)Nc3ccc4ncsc4c32)cc1`, the inhibition is -1.97% in test [1]; 0.1% in test [2]; 4.43% in test [3]; 23.9% in test [4]; 78.8% in test [5]; 48.8% in test [6]. Also, the inhibition in test [7] came out at 59.7%.
Turning to `NS(=O)(=O)c1cccc(-c2cc3ccncc3cc2OCc2ccccc2)c1`, the inhibition in test [1] is 0.71%; in test [2], 1.17%; in test [3], 2.26%; in test [4] it was 4.42%; in test [5] it was 8.85%; in test [6], 4.16%. In addition, in test [7], the inhibition turned out to be 8.74%.
As to `CS(=O)(=O)CCNCc1nc(-c2ccc3ncnc(Nc4ccc(OCc5cccc(C(F)(F)F)c5)cc4)c3c2)cs1`, the inhibition was -1.38% in test [1]; 0.78% in test [2]; 1.16% in test [3]; 1.09% in test [4]; 6.41% in test [5]; 3.12% in test [6]. Further, the inhibition in test [7] came out at 5.01%.
`COc1cc2ncnc(Nc3ccc(C)c(O)c3)c2cc1OC`: the inhibition in test [1] was -1.36%; in test [2] it was 4.09%; in test [3] it was 2.62%; in test [4], 1.75%; in test [5] it was 8.77%; in test [6], 4.67%. In test [7], the inhibition is 18.3%.
For the compound `COC(=O)c1cncc(/C=C/c2c(C)cc(O)cc2C)c1`, the inhibition in test [1] was -7.11%; in test [2], -4.61%; in test [3], 1.8%; in test [4], 1.53%; in test [5], 6.87%; in test [6], 2.83%. Also, the inhibition in test [7] stood at 9.71%.
